Hits are enriched below; roughly 4.6% of the tested compounds scored in any of these assays.
D1 antagonist – Antagonist of Human D 1 Dopamine Receptor: qHTS. HEK293 TREx D1 cells, calcium flux, dopamine EC80; active compounds read low. D(1A) dopamine receptor (Homo sapiens), P21728. AID 504652, 2011. activity change, negative = inhibition, % at 10 µM. 360,000 tested, 3.2% active; in the data active = activity change below about -30%
Target sequence (P21728 whole entry, looked up): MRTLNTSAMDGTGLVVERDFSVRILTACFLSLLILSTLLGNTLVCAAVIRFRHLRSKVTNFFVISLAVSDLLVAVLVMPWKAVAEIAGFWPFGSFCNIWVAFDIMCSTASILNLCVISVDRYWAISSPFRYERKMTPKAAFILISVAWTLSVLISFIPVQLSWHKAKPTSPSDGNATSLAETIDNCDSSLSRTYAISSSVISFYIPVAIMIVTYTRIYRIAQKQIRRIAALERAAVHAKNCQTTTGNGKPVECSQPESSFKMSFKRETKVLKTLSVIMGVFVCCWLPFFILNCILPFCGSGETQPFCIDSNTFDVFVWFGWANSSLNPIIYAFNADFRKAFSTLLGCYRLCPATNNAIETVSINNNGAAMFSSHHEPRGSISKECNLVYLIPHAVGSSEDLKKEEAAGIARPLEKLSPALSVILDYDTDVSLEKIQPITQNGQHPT
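Compound effects on dopamine-evoked calcium signalling were measured in tetracycline-induced HEK293 Trex D1 cells. Dopamine at EC80 followed a 180 s compound pre-read, and fluorescence was tracked kinetically for 180 s more.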
D1 agonist – Allosteric Agonists of the Human D1 Dopamine Receptor: qHTS; HEK293 T-REx D1 cells, calcium flux, agonist mode; 360,000 tested, 1% active; activation, % at 2 µM; D(1A) dopamine receptor (Homo sapiens), P21728
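Inducible HEK293 T-REx D1 cells, force-coupled to calcium signalling, were plated at 4000 cells/well with tetracycline and held overnight at 30 C. After no-wash calcium dye loading, compound-evoked calcium rise over 180 s flagged agonists.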
TRHR PAM – qHTS for Small Molecule Agonists and Allosteric Enhancers of Human TRH Receptor: Primary Screen for Enhancers; Thyrotropin-releasing hormone receptor (Homo sapiens), P34981; TRHR cells, fluo-8 calcium fluorescence, EC20 TRH enhancement; enhancement, % at 2 µM; 360,000 tested, 0.66% active; AID 493056, 2011; in the data active = enhancement above about 30%
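TRHR-expressing cells loaded with fluo-8 calcium dye were read kinetically (ex 480/em 530) during compound addition, then stimulated with an EC20 of TRH (10 nM final). Enhancement of the Gq-mediated intracellular calcium response was scored.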
D1 PAM – Potentiators of Human D1 Dopamine Receptor: qHTS | HEK293 TREx D1 cells, calcium flux, dopamine EC20 potentiation | AID 504651, 2011 | D(1A) dopamine receptor (Homo sapiens), P21728 | 360,000 tested, 0.036% active | potentiation, % at 10 µM; in the data active = potentiation above about 30%
TRHR agonist – qHTS for Small Molecule Agonists and Allosteric Enhancers of Human TRH Receptor: Primary Screen for Agonists. TRHR cells, calcium flux fluo-8, FDSS agonist mode. activation, % at 2 µM. 360,000 tested, 0.18% active. AID 493084, 2011
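In this calcium-flux screen, cells bearing human TRHR are dye-loaded with fluo-8, baselined for 10 cycles, then exposed to library compounds; positive kinetic calcium responses during the agonist phase mark hits, with TRH as control.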
Hits are given with their value; . = inactive; / = no result given; ! = repeats disagree. Rule as the data show it, unless noted: active = activation above about 30%; inactive = the rest.

SMILES	D1 antagonist	D1 agonist	TRHR PAM	D1 PAM	TRHR agonist
CCCNC(=O)C(Cc1ccccc1)NC(=O)c1ccc(C(C)(C)C)cc1 (stereo not given)	/	.	.	.	.
O=C(Cn1cnc2c(cnn2-c2ccccc2)c1=O)N1CCOCC1	.	.	.	.	.
COc1ccccc1C(CNC(=O)c1ccc(C)c(S(=O)(=O)N2CCCCC2)c1)N1CCCC1 (stereo not given)	-45	.	.	.	.
Cc1oc2nc(SCCCC(=O)NCCCO)nc(N)c2c1C	.	.	.	.	.
COc1cccc2c1C(=O)c1ccc3ccccc3c1C2=O	-35	.	.	.	.
CC(NC(=O)Nc1ccc(F)cc1)C(c1cccs1)N1CCCC1 (stereo not given)	.	72	.	.	.
CS(=O)(=O)c1ncc(Cl)c(C(=O)Nc2ccc(OC(F)F)cc2)n1	-38	.	.	.	.
COc1cccc(OC)c1C(=O)Nc1cccc(C(=O)Nc2cccc(C(=O)O)c2)c1	.	.	.	.	.
CC1CCN(c2ccc3c(c2)S(=O)(=O)c2cccc(C(=O)NC4CCCCC4)c2C3=O)CC1	-31	35	.	.	39
Cc1ccc(NC(=O)c2cc(-c3ccccc3)nn2-c2ccccc2)cc1	.	.	.	.	.
CC(=O)Nc1ccc(C(=S)NCC2(N(C)C)CCCCC2)cc1	.	.	.	.	.
CN(C)c1ccc(C(=O)NN2C(=O)c3ccccc3C2=O)cc1	-32	.	.	.	.
CC(=O)c1cc2c(cc1NS(=O)(=O)c1ccc(C)cc1)OCCO2	-37	.	.	.	.
O=C(Nc1noc2ccccc12)c1ccc(F)cc1	.	.	46.0	.	.
Cc1ccc(NC2=C/C(=N/S(=O)(=O)c3cccs3)c3ccccc3C2=O)cc1C	-45.3	.	.	.	.
CC(=O)Nc1ccc(N2CCN(c3ccc(F)cc3)CC2)cc1	.	.	33	.	.
COc1cc(OC)c(NC(=O)CCc2c(C)nc3cc(-c4ccccc4OC)nn3c2C)cc1Cl	.	.	.	.	.
COCCn1c(C)cc(O)c(C(c2ccc(Cl)cc2)N2CCN(c3ccccc3)CC2)c1=O (stereo not given)	.	.	.	.	.
O=C(c1ccc(Cl)cc1)N1CCN(c2ccnc3cc(Cl)ccc23)CC1	-55	.	.	.	.
O=C(Nc1ccc(S(=O)(=O)N2CCOCC2)cc1)c1ccc(Cl)cc1	-40	.	.	.	.
COc1cc(C2NC(=O)c3c(sc4c3CCN(C)C4)N2)ccc1OC(=O)c1ccccc1 (stereo not given)	.	38	.	.	.
Cc1ccc(OCc2cc(C(=O)N3CCN(C)C[C@@H]3c3ccccc3)no2)cc1C	-31	.	.	.	.
COc1cccc(C(=O)Nc2ccncc2)c1	-59	.	.	.	.
O=C(Nc1ccc(Nc2ccccc2)cc1)c1ccco1	.	.	.	.	.
Cc1ccc(S(=O)(=O)N(CC(=O)Nc2cccc(C(F)(F)F)c2)C(=O)N2CCN(C)CC2)cc1	-38	.	.	.	.
SMILES	D1 antagonist	D1 agonist	TRHR PAM	D1 PAM	TRHR agonist
CCOC(=O)N1CCc2c(sc3c2c(=O)n(Cc2ccccc2)c(=O)n3Cc2c(F)cccc2Cl)C1	.	.	.	.	.
COC(=O)c1ccccc1NC(=O)Cn1ncc2c(C)n(Cc3ccc(F)cc3)c(C)c2c1=O	-71	.	.	.	.
O=C(CCc1[nH]c2ccccc2c1Sc1ccccc1)NCCO	.	48	.	.	.
CC(=O)N1c2ccc(S(=O)(=O)N3CCCC(C(=O)NCc4ccccc4Cl)C3)cc2CC1C (stereo not given)	.	.	.	.	.
O=C(O)c1cccnc1Br	.	.	.	.	.
Cc1ccc(C(=O)NC(=O)CSc2nnc(C)s2)cc1	.	.	.	.	.
COc1ccc(C(=O)NC(Oc2ccccc2)C(Cl)(Cl)Cl)cc1 (stereo not given)	-80	.	.	.	.
COc1ccccc1CNC(=O)C1CCC(CNC(=O)[C@@H]2Cc3ccccc3CN2)CC1 (stereo not given in full)	.	.	.	.	.
CCOc1ccc(S(=O)(=O)Nc2ccc3c(c2)N(C(C)=O)CCC3)cc1	-32.1	.	.	.	.
COc1ccc(C(=O)Nc2ccc(S(=O)(=O)N3CCOCC3)cc2)cc1[N+](=O)[O-]	.	.	.	.	.
N#C/C(=C/c1ccc(O)c(O)c1)C(=O)NCc1ccc(Cl)cc1	-33	79	.	/	.
COc1ccc(S(=O)(=O)NNC(N)=S)cc1	.	.	31	.	.
Cc1cc2nc(SC(C)C(=O)O)[nH]c2cc1C (stereo not given)	.	.	.	.	.
COC(=O)c1ccc(NC(=O)COC(=O)CCC2CCCC2)cc1	-41	.	.	/	.
COCCn1c(SCC(=O)Nc2cccc(C)c2C)nc2c(oc3ccccc32)c1=O	.	.	.	.	.
CC1OC(OC2C(OC3C(O[C@H]4CC[C@]5(C)C6C=C[C@]78OC[C@@]9(CC[C@@H](C)[C@H](C)C97)[C@H](O)C[C@@]8(C)[C@]6(C)CC[C@H]5C4(C)C)OC(C)C(O)C3O)OC(CO)C(O)C2O)C(O)C(O)C1O (stereo not given in full)	.	393.9	.	.	58.9
O=C(NCc1ccco1)c1ccc2c(c1)C(=O)c1ccccc1-2	-31	.	.	.	.
Cc1cc(-c2ccc(C)c(S(=O)(=O)NCc3ccc(Br)cc3)c2)on1	.	.	.	.	.
COc1ccc(Cl)cc1NC(=O)[C@@]1(CC(=O)O)CC(/C=C/c2ccccc2)=NO1	-35	.	.	.	.
O=C(OCCC1Oc2cccnc2NC1=O)c1ccc(Cl)cc1 (stereo not given)	/	.	.	.	.
O=C(CCSc1ccccc1)Nc1ccc(OCc2ccccc2)cc1	-30	.	.	.	.
COc1cc(OC)c(CN2CCN(c3ccc(F)cc3)CC2)cc1Br	-31	.	.	.	.
CCOc1ccc(NC(=O)C(Cc2ccccc2)NS(=O)(=O)c2ccc3c(c2)oc(=O)n3C)cc1 (stereo not given)	.	.	.	.	.
CS(=O)(=O)c1ccc(C(=O)Nc2ccc(N3CCOCC3)cc2)c(Cl)c1	.	.	.	.	.
O=C(COc1ccccc1Br)N1CCN(c2ccccc2)CC1	.	.	.	.	.
COCCN(Cc1cc2cc3c(cc2nc1Cl)OCO3)C(=O)c1ccc(C)cc1	.	66	.	.	.

From PubChem BioAssay
